Results as given in PubChem BioAssay AID1508600 (Functional Genomics Laboratory (NCATS/FGL), 2020).
The campaign covered roughly 53,000 sequences. About 3,700 (7%) were called active.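 Rule for the calls: active = gene knockdowns whose robust z-score for IL-1 alpha signal is at least 2 or at most -2, so actives lie on both sides; inactive = the rest.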 The entries come from a sample that favours actives as a whole.

Assay: Components of the Cytosolic LPS Sensing Pathway: Gene Identification via Genome-wide siRNA Screen;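 note: robust z of the log signal after scaling to non-targeting control siRNA wells of the plate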
Conditions: RAW264.7 macrophages, IL-1a HTRF, actives lie on both sides, screened at 100 nM (by protocol), cells primed 5 h with Pam3CSK4 first
Summary of the method: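 Supernatant IL-1a by HTRF from RAW264.7 cells primed with Pam3CSK4 (5 hours) and transfected with LipidA (24 hour) after 48h siRNA knockdown at 100 nM; cell viability checked with CellTiter-Glo.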

Sequence	z-score
GGUAUUAUGACUGUAAAGGTT against Endou	0.0412 (inactive)
GCGUGAUCAUUGAUGUGGATT against Slc5a7	0.364 (inactive)
GCAACAAGUGUUGGACUCATT against Tob2	-2.04 (active)
UGGAAGCCUUAUGCCGUCUTT against Gpr31b	0.895 (inactive)
GGAGCAGGAGAAAAUUUUGTT against Olfr437	-0.0124 (inactive)
GGAUUGUCAGCCAAGAAACTT against Uba7	-0.085 (inactive)
GGGCUACAUUCCUUCCAAUTT against Frk	5.59 (active)
GCAUCCACCUCAACGAUAUTT against Dlg3	-1.33 (inactive)
GGAAUGGAUAAAAACAUUGTT against Tank	1.27 (inactive)
GAAAAACUGCUGUUUUGGATT against Ly6g6d	1.87 (inactive)
CCUACCACAACAUGUAUCCTT against S100a11	2.25 (active)
GGACUUCAGUGAGGAUCAATT against Scg5	0.866 (inactive)
GGAACCUAUUGCUGUUUUATT against Map2k3	-0.756 (inactive)
GGUAGAGAGACUGUAAUUATT against Ppp2r1b	-0.598 (inactive)
GCCACUUUAGUAUGGAAUGTT against Nxt1	0.822 (inactive)
CGCGAGGUCUUCGAAAGAATT against Siva1	-0.884 (inactive)
GGCUUAAAUGCGUUCUACATT against Slc25a3	0.0986 (inactive)
GGAGUUUAUGAGGAACUCGTT against Zwint	-0.0598 (inactive)
GGAGAUUUAAACAGCUAGGTT against Gmip	-0.418 (inactive)
GCUCUGCCUUCAGAUGACGTT against Olfr173	-0.26 (inactive)
GGCUAUGAGGACUCCUAUGTT against Plekha7	-2.53 (active)
GGUUGGGCUGCCAAGUUUGTT against Fdx1	1.96 (inactive)
GCUCCUAUGCAAACAUUGCTT against Olfr1390	0.489 (inactive)
GGUAGUCUGAACACUCUAATT against Msto1	0.427 (inactive)
GCGAAACUUCCAGAUCUAGTT against Cnot11	2.14 (active)
GCAAAGGAUCGCUUGAAAATT against Mrpl40	-1.15 (inactive)
GGUCUUGGCACAAUUACAUTT against Actl6a	-2.07 (active)
GCAGAUGCUAACAUAUCCATT against Trim32	-0.902 (inactive)
GGACCUUUUUAUCCAACGCTT against Mcts2	0.46 (inactive)
CGGCCUGACAUCAACCUUGTT against Fam193b	-0.915 (inactive)
